KB-3-1 tox = kills parental KB-3-1 adenocarcinoma cells; KB-3-1 viability, CellTiter-Glo ATP luminescence, 72 h; Potency, µM (doses to about 46.1 µM), hits mostly cytotoxic; actives 1.4% (n = 400,000); note: potency is the fitted concentration of half-maximal effect; nearly all actives have a fitted effect of over 60% in size
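Parental KB-3-1 adenocarcinoma cells in phenol-red-free DMEM with 10% FBS were pin-treated with compounds at several concentrations, incubated 72 h at 37 °C, and viability read by CellTiter-Glo luminescence; concentration-effect curves were fitted after normalization.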
IL1B secr inh = inhibitors of inflammasome signaling (IL-1 beta secretion); AID 743279; actives 4.7% (n = 360,000); activity change, % at 57.5 µM; THP-1 LPS/ATP IL-1B secretion, AlphaLISA, 16 h; stronger effect = lower value; in the data active = activity change below about -50%; inconclusive = mostly about -30% to -49%
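Secreted IL-1B measured by AlphaLISA bead assay after 16 h compound exposure of THP-1 cells; compounds (final up to 57.5 uM) added 1 h before LPS (250 ng/mL) and ATP (1.25 mM) stimulation; lower signal means less secretion.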
HT1080 IDH1KD tx = HT-1080 IDH1 knockdown cell toxicity (counter line); HT-1080 IDH1 knockdown viability, ATP luminescence, 48 h; AID 686971; actives 2% (n = 360,000); Potency, µM (doses to about 46.1 µM), without a hit: at the highest dose activity, negative = toxicity, most hits filed as cytotoxic;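 note: potency is the fitted concentration of half-maximal effect; 0% = DMSO wells and -100% = cell-free medium wells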
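Luminescent ATP read-out (CellTiter-Glo, 10 min at room temperature) after 48 h compound exposure at 37 °C gave viability of IDH1-knockdown HT-1080 cells. Activity was normalised to DMSO and cell-free wells, then fitted as concentration-response curves.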
KB-V1 cytotox = KB-V1 MDR subline cytotoxicity | KB-V1 MDR cells viability, CellTiter-Glo, 72 h | Potency, µM (highest dose often 46.1 µM), most hits filed as cytotoxic | actives 3.4% (n = 400,000) | AID 1347076; note: potency is the fitted concentration of half-maximal effect; nearly all actives have a fitted effect of over 60% in size
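KB-V1, DMEM (no phenol red) + 10% FBS; cpd pin-transferred, titration series; 72 h, 37 degrees C; CellTiter-Glo, luminescence. Data normalized, curve-fit.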
HT1080NT lethal = kills 2HG-producing HT-1080-NT fibrosarcoma cells. HT-1080-NT fibrosarcoma viability, CellTiter-Glo ATP luminescence, 48 h. actives 1.6% (n = 360,000). AID 686970. Potency, µM (highest dose often 46.1 µM), for inactives: at the highest dose activity, negative = less viability, usual class: cytotoxic;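 note: NT is the 2HG producing partner of a matched IDH1 knockdown line; potency is the fitted concentration of half-maximal effect; 0% = DMSO-treated cells and -100% = media-only wells without cells; nearly all actives have a fitted effect of over 55% in size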
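750 cells/well, RPMI + 5% FBS; 2 h settle, compound pin-transfer, 48 h at 37 degrees C. CellTiter-Glo 10 min RT, luminescence. Normalized to DMSO and media-only wells.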
Starred values were filed as active, the others as inactive; i = inactive; ? = inconclusive; nt = no result given; [ ] = another dose, or the depositor's remark. The list is not random: actives were taken first. Their share in the collection is about 8.8%. Unless noted, calls come from the whole dose curve; as a rule, active = well fitted curve in the direction sought with a large enough effect; inconclusive = small, poorly fitted or top-dose-only effect, or another doubt; inactive = no such curve, though single readings can be large; an effect the other way counts as inactive or inconclusive. Unless noted, % is set by controls: 0 for no effect and ±100 for the full control effect.

SMILES | KB-3-1 tox | IL1B secr inh | HT1080 IDH1KD tx | KB-V1 cytotox | HT1080NT lethal
COc1ccc(NC(=O)CN2C(=O)COc3ccc(C)cc32)cc1 | i | -2.8 | 9.9% | i | 10.7%
CC1CC(C)CN(C(=O)COC(=O)c2cc(S(=O)(=O)N3CCOCC3)ccc2F)C1 (stereo unspecified) | i | -87.8* | -0.8% | i | 1.2%
Cc1nc2c(C)c(C)c(C)c(C)c2nc1C | i | nt | 3.9% | i | 9.5%
O=C(Nc1ccc2nc(SCc3ccc(Cl)cc3)sc2c1)c1ccccc1C(=O)N1CCOCC1 | i | -7.1 | -22.5% | i | -29.2%
CC(C)c1ccc(OCc2cc(=O)n3c(-c4ccccc4)csc3n2)cc1 | i | nt | nt | ? | nt
O=C(NC(NC(=S)Nc1ccc(Cl)cc1Cl)C(Cl)(Cl)Cl)c1cccc([N+](=O)[O-])c1 (stereo unspecified) | ? | -101.8* | ? | ? | ?
CCCC(=O)N1CCCC1(C)C(=O)Nc1cc(OC)c(OC)c(OC)c1 (stereo unspecified) | i | 17.5 | 17.0% | i | 25.6%
O=C(NCCN1CCOCC1)c1cnn2c(-c3ccccc3)cc(-c3ccccc3)nc12 | i | -55.2* | ? | ? | ?
CCOc1ccc(/C=C/c2ccc3ccccc3n2)cc1OCC | ? | nt | nt | i | nt
CCN(CC)CCN(CC(=O)N(C1CCCCC1)C1CCCCC1)C(=O)c1ccco1 | i | -21.2 | -1.4% | i | -3.6%
CCSC1=C(C#N)C(c2cccs2)C(C(=O)OC)=C(C)N1 (stereo unspecified) | i | -6.9 | 9.4% | 20.6µM* | 1.0%
O=c1cc(-c2ccccc2)oc2ccc(Br)cc12 | i | 29.8 | 16.4% | i | 19.4%
C=C1C(=O)[C@]23C[C@H]1CCC2[C@@]1(C)C(C[C@@H]3O)[C@](C)(C(=O)OC)CC[C@@H]1OC(C)=O (stereo partly specified) | ? | -116.5* | 1.16µM* | 16.4µM* | 2.59µM*
O/N=C/c1ccc(OCc2ccccc2)c(Cl)c1 | ? | -2.5 | -21.2% | ? | 1.1%
CC1CCC(C(C)C)C(OCC(O)CNC(C)c2ccccc2)C1 (stereo unspecified) | ? | -107.9* | ? | 20.6µM* | 14.6µM*
COc1cc(-c2cc(=O)c3c(C)cc(O)cc3o2)cc(OC)c1OC | ? | 14.2 | 13.8% | 2.59µM* | 12.0%
CCn1cc(C(=O)NCCCN2CCCC(C)C2)c(=O)c2cc(S(=O)(=O)N3CCc4ccccc4C3)ccc21 (stereo unspecified) | ? | -104.5* | 20.6µM* | i | ?
Cc1cnc2ccc(I)cc2c1/C=C/c1ccc(N(C)C)cc1 | 11.6µM* | nt | nt | ? | nt
Nc1ccccc1SC(CC(=O)c1ccccc1)c1cccc([N+](=O)[O-])c1 (stereo unspecified) | ? | -103.5* | ? | ? | ?
C/C(Cn1nnc2ccccc21)=N\NC(=O)c1cccc(Br)c1 | i | 114.0 | -17.6% | i | -16.1%
Cc1ccc(S(=O)(=O)/N=C(\CCl)N2CCOCC2)cc1 | ? | -51.5* | ? | i | -17.9%
CCOC(=O)c1ccccc1NC(=O)c1cnc(N2CCOCC2)c2ccccc12 | i | nt | nt | i | nt
COc1ccccc1OCC(=O)Nc1cc(S(=O)(=O)N2CCOCC2)ccc1N1CCCCC1 | i | -54.6* | 3.3% | i | 20.4%
CCN(CC)c1ccc2cc(-c3nc(-c4ccc(Cl)cc4Cl)cs3)c(=O)oc2c1 | i | nt | nt | ? | nt
Clc1ccc2c(N3CCCC3)ccnc2c1 | i | -6.8 | -14.2% | ? | -21.5%
SMILES | KB-3-1 tox | IL1B secr inh | HT1080 IDH1KD tx | KB-V1 cytotox | HT1080NT lethal
O=C(c1ccc(S(=O)(=O)c2cccc(Cl)c2)c([N+](=O)[O-])c1)N1CCN(Cc2ccccc2)CC1 | ? | -98.9* | ? | ? | 8.2µM*
COc1ccc(Cc2noc(CN3CCN(c4ccc(Cl)cn4)CC3)n2)cc1OC | ? | ? | -27.9% | 3.26µM* | -29.0%
COc1ccc(Cn2cc(F)c(=O)n(C)c2=O)cc1[N+](=O)[O-] | i | -8.1 | 1.0% | i | 1.7%
O=C(c1cccc(F)c1)N1CCN(S(=O)(=O)Cc2ccccc2)CC1 | i | 11.0 | 15.5% | i | 8.0%
Cc1ccc2c(Cl)cc(Cl)c(O)c2n1 | i | -94.3* | 8.2µM* | i | -24.4%
CC(C)Oc1ccc(CNC(=O)c2ccc3nc(Cc4ccccc4)oc3c2)cc1 | i | nt | nt | i | nt
COc1ccc(CC(=O)Nc2cccc(SC)c2)cc1OC | ? | 9.1 | -0.6% | 14.6µM* | -21.0%
O=C(C[n+]1cccc(Br)c1)c1ccc(F)cc1 | i | nt | nt | i | nt
Cc1cccc(NC(=O)C[n+]2ccc(N(C)C)cc2)c1 | 13µM* | 0.0 | ? | i | ?
CCOC(=O)CSc1n[nH]c(NS(=O)(=O)c2ccccc2C(F)(F)F)n1 | i | -77.2* | 1.9% | i | -2.7%
CNCCCC1c2ccccc2C=Cc2ccccc21 | i | 0.0 | 23.1µM* | ? | 18.4µM*
Cc1cccc(OCC(O)Cn2c(=N)n(CCN3CCCCC3)c3ccccc32)c1 (stereo unspecified) | ? | -51.0* | 11.2µM* | ? | 10µM*
COC(=O)c1[nH]c2ccc(C)cc2c1NS(=O)(=O)c1ccc(F)c(C)c1 | i | 1.8 | -4.0% | ? | -8.5%
Nc1ncnc2c1nc(Br)n2[C@@H]1O[C@@H]2COP(=O)(O)O[C@H]2[C@H]1O | ? | -5.1 | -22.4% | ? | -17.2%
CC(=O)/C(C#N)=C1\NC(=O)C(Cc2ccccc2C)S1 (stereo unspecified) | ? | nt | ? | 5.8µM* | -24.2%
O=C(N/N=C/c1ccsc1)c1cc(-c2cccs2)nc2ccccc12 | ? | 7.2 | ? | 13µM* | ?
O=c1cc(CCl)nc2sc3ccccc3n12 | ? | -59.3* | ? | i | 16.4µM*
Cc1nnc(SCC(=O)Nc2cccc(S(N)(=O)=O)c2)n1-c1ccccc1 | i | 25.1 | 13.5% | i | 13.6%
FC(F)(F)c1cccc(NC(=S)NCc2ccc(Cl)cc2)c1 | ? | -155.0* | ? | ? | ?
COc1ccc(Cl)cc1C(=O)NCC(c1ccc(N(C)C)cc1)N1CCOCC1 (stereo unspecified) | i | nt | nt | i | nt
CC(C)(C)c1ccc(C(=O)NCCc2csc3nc(-c4ccccc4F)nn23)cc1 | i | nt | nt | i | nt
CC(=O)Oc1ccc(C(=O)Nc2cccc(C(=O)c3ccc(C)c(C)c3)c2)cc1 | 16.4µM* | -6.1 | ? | 9.2µM* | -4.9%
Cc1ccc2cc(CN(C(=O)c3cccs3)c3ccccc3)c(=O)[nH]c2c1 | i | -5.3 | 14.4% | i | 3.1%
O=c1cc(-c2ccccc2F)oc2ccccc12 | i | -29.0 | -6.5% | ? | -1.0%

High-throughput results deposited in PubChem by National Center for Advancing Translational Sciences (NCATS).
